The list is not random: actives were taken first. Their share in the collection is about 1.2%.
S1P2 agonist – activates the human S1P2 receptor; S1P2-expressing cell line, agonist reporter read-out; activation, % at 4.5 µM; 97,000 tested, 0.46% active; AID 729; in the data active means activation above about 16%
GALR2 blocker – antagonists of human galanin receptor 2 (GALR2); inhibition, % at 4 µM; 140,000 tested, 0.39% active; GALR2-expressing cells, antagonist mode; O43603; AID 828; in the data active means inhibition above about 27%;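 further: cells stimulated with galanin 1-16 at roughly its EC80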
Target sequence (O43603 whole entry, looked up): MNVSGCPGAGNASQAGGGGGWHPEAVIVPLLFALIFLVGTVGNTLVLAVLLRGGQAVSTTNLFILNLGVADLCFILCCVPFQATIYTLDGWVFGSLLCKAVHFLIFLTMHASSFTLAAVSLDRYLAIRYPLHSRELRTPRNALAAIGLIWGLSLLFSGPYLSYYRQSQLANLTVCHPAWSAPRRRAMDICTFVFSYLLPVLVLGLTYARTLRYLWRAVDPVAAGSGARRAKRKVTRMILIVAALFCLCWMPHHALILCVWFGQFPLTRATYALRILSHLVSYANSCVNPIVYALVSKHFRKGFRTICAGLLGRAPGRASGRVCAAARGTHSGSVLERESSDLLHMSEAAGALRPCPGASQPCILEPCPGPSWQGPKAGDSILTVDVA
GALR2 agonist – activates the human galanin receptor 2; 140,000 tested, 0.48% active; O43603; GALR2-expressing cells, agonist activation read-out; activation, % (no concentration beside the values); in the data active means activation above about 5%, passing the limit was not always enough
S1P2 antag – blocks the human S1P2 receptor; cell-based S1P2 antagonist assay, inhibition at 5 uM; inhibition, % at 5 µM; 97,000 tested, 0.21% active; in the data active means inhibition above about 45%;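 further: CRE beta-lactamase reporter cells expressing human S1P2 stimulated with S1P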
A number is an active result; i = inactive; nt = no result given.

SMILES	S1P2 agonist	GALR2 blocker	GALR2 agonist	S1P2 antag
COc1ccccc1Oc1cc(-n2nc(C)cc2C)ncn1	nt	i	i	nt
O=C(Nc1ccc(F)cc1)c1sc2cc(C(F)(F)F)cnc2c1-c1cccs1	i	i	i	83.5
O=C1/C(=C/c2cccnc2)CCC/C1=C\c1cccnc1	nt	i	i	nt
N=c1c(C(=O)NCC2CCCO2)cc2c(=O)n3ccccc3nc2n1Cc1cccnc1 (configuration not stated)	nt	i	5.8	nt
Cc1nc(-c2ccccc2O)n(-c2ccccc2)n1	i	i	i	i
CCc1ccc(N2C(=O)CC(N3CCC(C(=O)OC)CC3)C2=O)cc1 (configuration not stated)	27	i	i	i
COc1cc2c(cc1OC)C(c1ccc(-c3ccc(Cl)cc3Cl)o1)=NCC2	34.4	i	i	i
COc1ccc(-c2cc(C#N)nc(Oc3ccc(Cl)cc3)n2)cc1	nt	i	i	nt
COc1cc2c(cc1OC)C(c1ccc(-c3cc(Cl)ccc3Cl)o1)=NCC2	38.6	i	i	i
N#CCSc1nnc(-c2ccccc2)c(-c2ccccc2)n1	16	i	i	i
CCOc1ccc(OCC)c(NC(=O)CSc2nc3c(c(=O)n(C)c(=O)n3C)n2C(C)C)c1	25.6	i	i	i
COc1ccc2c(c1OC)C(=O)N1N=C(c3ccc(O)cc3)CC21 (configuration not stated)	i	i	i	i
Clc1ccc(-c2ccc(/C=N/Nc3cc(N4CCOCC4)nc(N4CCOCC4)n3)o2)cc1	54	i	30	i
CC(O)C1C(=O)OC2(C)CC(C)(C)NC(=S)N12 (configuration not stated)	44	i	i	i
CCn1c(=O)c(C(=O)Nc2nc3ccccc3[nH]2)c(O)c2ccccc21	i	i	i	79.0
COc1cc2c(cc1OC)C(c1ccc(-c3ccccc3Cl)o1)=NCC2	36.9	i	i	i
COC(=O)c1ccc(CSc2nc(C)nc3sc(C)c(C)c23)o1	i	i	i	i
CCCN(CC1CC1)c1nc(N)c(C#N)c(CC#N)c1C#N	16	i	i	i
CCOC(=O)c1sc2nc(C3CC3)cc(-c3ccc(F)cc3)c2c1N	38	i	i	i
Cn1c(-c2cc3ccc(OC(=O)C(C)(C)C)cc3oc2=O)nc2ccccc21	34.3	i	45.5	i
O=C1c2cccc3c(N4CCCCC4)ccc(c23)C(=O)N1c1ccc(Cl)cn1	i	i	i	51
CCc1ccc2[nH]c(=O)c(CN(Cc3ccc4c(c3)OCO4)Cc3nnnn3C3CCCC3)cc2c1	24	i	i	i
O=c1c2[nH]c3ccccc3c2ncn1CCC1=CCCCC1	i	i	i	i
Fc1ccc2[nH]c3c(N4CCN(c5ccccc5)CC4)ncnc3c2c1	nt	i	i	nt
CCCCn1c(NC(=O)c2ccccc2Cl)c(C#N)c2nc3ccccc3nc21	i	i	7.3	i
SMILES	S1P2 agonist	GALR2 blocker	GALR2 agonist	S1P2 antag
Cc1c(Cc2ccccc2)c(=O)oc2c(CN(C)C)c(O)c(Cl)cc12	nt	i	8.3	nt
O=C(/C=C/c1ccc(Cl)c([N+](=O)[O-])c1)Nc1cccc(NC(=O)c2ccco2)c1	nt	i	i	nt
COc1cccc(C2SCC(=O)N2c2ccc(Br)cc2)c1OC (configuration not stated)	nt	i	i	nt
CC(=O)c1c(C)[nH]c(C(=O)OCc2ccccc2)c1C	nt	i	i	nt
Cc1ccc2nc(-c3sc4nc(C)ccc4c3N)[nH]c2c1	i	i	i	i
COc1ccc(NS(=O)(=O)Cc2ccccc2Cl)cn1	i	i	i	i
CCOC(=O)N1CCN(c2ccc(C(=O)CC)cc2F)CC1	i	i	i	i
CCOCCCNS(=O)(=O)c1ccc(NC(=O)N2c3ccccc3Sc3ccccc32)cc1	i	i	i	i
C=CCn1c(N)c(C(=O)Nc2cccc(C)c2)c2nc3ccccc3nc21	51.8	i	14.5	i
CCOc1cc2c(C#N)c(N3CCNCC3)nc(N)c2c(N)n1	20	i	i	i
Cc1cc(SCC#N)n2nc(C)c(-c3ccc(Cl)cc3)c2n1	39	i	i	i
NC(=O)c1cc2ccccc2oc1=NCc1ccccc1	i	i	i	i
O=C(CSc1ccc(Cl)cc1)Nc1cccc(-c2nc3ccccc3[nH]2)c1	nt	i	6.2	nt
NS(=O)(=O)c1ccc(CCNc2ncnc3sccc23)cc1	i	i	i	i
CCS(=O)(=O)N1CCN(c2ccc(Cl)cc2[N+](=O)[O-])CC1	nt	i	i	nt
Cc1ccc2[nH]c(O)c(N=NC(=O)C3CC3c3ccccc3)c2c1Br (configuration not stated)	nt	i	i	nt
CN(C)CCCNc1ccc(S(N)(=O)=O)cc1[N+](=O)[O-]	nt	i	i	nt
COC(=O)c1cc2c(=O)n3ccccc3nc2n(Cc2cccnc2)c1=N	i	i	i	i
O=C1c2cccc3c([N+](=O)[O-])ccc(c23)C(=O)N1c1ccc(Cl)cn1	i	i	i	71
COc1cc2c(cc1OC)C(c1ccc(-c3ccc(Cl)c(Cl)c3)o1)=NCC2	18.7	i	i	i
Cc1ccc(-c2cc(-c3ccc(Cl)cc3)c(C#N)c(N)n2)o1	19	i	13	i
O=C1c2cccc3c(N4CCCCC4)ccc(c23)C(=O)N1c1ccccn1	i	i	i	i
CCCn1c(N)c(C(=O)CSc2nc3ccccc3n2CCC#N)c(=O)n(C)c1=O	26	i	i	i
O=c1c(-c2nc3ccccc3s2)cccn1Cc1ccc(Cl)c(Cl)c1	109	i	12	i
N#C/C(=C\c1c[nH]c2ccccc12)C(=O)Nc1ncc(Cc2ccc(Cl)cc2Cl)s1	nt	i	6.4	nt
SMILES	S1P2 agonist	GALR2 blocker	GALR2 agonist	S1P2 antag
Cc1cc(C)n(-c2nc(NCCO)c3c4c(sc3n2)CCCC4)n1	i	i	8.1	i
Cc1ccc(-c2cc(-c3ccc(F)cc3)c(C#N)c(N)n2)o1	nt	i	i	nt
COc1ccc(N2CCN(c3ncnc4c3[nH]c3ccccc34)CC2)cc1	i	i	i	62.8
CCC(Oc1ccc2c(c1)C(=O)CC(C)(C)O2)C(=O)NCCN1CCCCCC1 (configuration not stated)	i	i	i	i
COc1ccc(/C=N/NC(=O)C2c3ccccc3Oc3ccccc32)c(OC)c1	i	i	i	i
CCC(=O)Nc1ccc(NC(=O)CSc2nnnn2C(C)C)cc1	i	i	i	i
CCOC(=O)c1sc2nc(C3CC3)cc(-c3ccc(OC)cc3)c2c1N	i	i	i	i
COC(=O)/C=C1/N/C(=N\c2nc(C)cc(C)n2)N(c2ccccc2)C1=O	nt	i	i	nt
CCOc1ccc(C(=O)Nc2cccc(-c3nc4ccccc4[nH]3)c2C)cc1[N+](=O)[O-]	nt	i	i	nt
Cc1ccc(-c2cc(C(F)F)nc(NCC3CCCO3)n2)cc1 (configuration not stated)	i	i	i	i
C=CCOc1ccc(/C=C/C(=O)Nc2ccc(C(=O)NC)cc2)cc1	nt	i	i	nt
CC1=NOC(=O)/C1=C\c1ccc(-c2cc(Cl)ccc2Cl)o1	i	i	i	i
CCCCNc1cc(=O)n(C)c(=O)[nH]1	38	i	i	i
Cc1cccc(-n2c(=O)c(C#N)cc3c(=O)n4ccccc4nc32)c1	39.3	i	23.9	i
Cc1nn(-c2ccc([N+](=O)[O-])cc2)c2c1C(c1cccc(Br)c1)N1C(=N2)C(=O)Nc2ccccc21 (configuration not stated)	nt	i	i	nt
Cc1ccc(Cn2ccc(=O)c(OCc3c(Cl)cccc3Cl)c2C)cc1	i	i	i	i

Screens (PubChem BioAssay)
